# Assay results taken from doi:10.1101/2025.08.08.669391.
# What was measured:
# Experiment in all cases: cross-linking mass spectrometry
# Conditions in all cases: DSSO, not determined
# AIF1L = AIF1L (UniProt Q9BQI0)
# B4GALNT4 = B4GALNT4 (UniProt Q76KP1)
# CCT2 = CCT2 (UniProt P78371)
# CCT4 = CCT4 (UniProt P50991)
# MEPE = MEPE (UniProt Q9NQ76)
# SF3B1 = SF3B1 (UniProt O75533)
# SMC4 = SMC4 (UniProt Q9NTJ3)
# SNU13 = SNU13 (UniProt P55769)
# TPPP3 = TPPP3 (UniProt Q9BW30)
# TRIM28 = TRIM28 (UniProt Q13263)
# XRCC5 = XRCC5 (UniProt P13010)
# Sequence of UniProt P13010 (P13010 whole entry): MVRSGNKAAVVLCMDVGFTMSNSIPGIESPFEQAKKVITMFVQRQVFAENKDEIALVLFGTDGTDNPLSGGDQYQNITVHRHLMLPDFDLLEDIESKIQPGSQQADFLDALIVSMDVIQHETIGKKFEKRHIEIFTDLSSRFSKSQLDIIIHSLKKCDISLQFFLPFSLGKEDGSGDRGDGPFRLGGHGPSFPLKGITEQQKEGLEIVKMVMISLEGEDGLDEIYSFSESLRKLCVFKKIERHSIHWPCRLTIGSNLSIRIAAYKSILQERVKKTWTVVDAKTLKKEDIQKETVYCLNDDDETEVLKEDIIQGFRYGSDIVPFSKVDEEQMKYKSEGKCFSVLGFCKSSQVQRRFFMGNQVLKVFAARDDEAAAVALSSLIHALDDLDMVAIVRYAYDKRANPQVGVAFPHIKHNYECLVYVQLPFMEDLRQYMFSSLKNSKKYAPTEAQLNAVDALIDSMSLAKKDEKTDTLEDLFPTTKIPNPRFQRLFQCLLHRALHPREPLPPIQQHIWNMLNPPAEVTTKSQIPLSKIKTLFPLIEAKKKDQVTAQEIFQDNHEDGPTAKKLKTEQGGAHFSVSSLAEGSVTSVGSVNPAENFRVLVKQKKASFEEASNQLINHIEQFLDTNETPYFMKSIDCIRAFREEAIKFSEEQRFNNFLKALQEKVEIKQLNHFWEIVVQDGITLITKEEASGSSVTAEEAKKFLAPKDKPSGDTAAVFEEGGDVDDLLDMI
# Sequence of UniProt Q9NTJ3 (Q9NTJ3 whole entry): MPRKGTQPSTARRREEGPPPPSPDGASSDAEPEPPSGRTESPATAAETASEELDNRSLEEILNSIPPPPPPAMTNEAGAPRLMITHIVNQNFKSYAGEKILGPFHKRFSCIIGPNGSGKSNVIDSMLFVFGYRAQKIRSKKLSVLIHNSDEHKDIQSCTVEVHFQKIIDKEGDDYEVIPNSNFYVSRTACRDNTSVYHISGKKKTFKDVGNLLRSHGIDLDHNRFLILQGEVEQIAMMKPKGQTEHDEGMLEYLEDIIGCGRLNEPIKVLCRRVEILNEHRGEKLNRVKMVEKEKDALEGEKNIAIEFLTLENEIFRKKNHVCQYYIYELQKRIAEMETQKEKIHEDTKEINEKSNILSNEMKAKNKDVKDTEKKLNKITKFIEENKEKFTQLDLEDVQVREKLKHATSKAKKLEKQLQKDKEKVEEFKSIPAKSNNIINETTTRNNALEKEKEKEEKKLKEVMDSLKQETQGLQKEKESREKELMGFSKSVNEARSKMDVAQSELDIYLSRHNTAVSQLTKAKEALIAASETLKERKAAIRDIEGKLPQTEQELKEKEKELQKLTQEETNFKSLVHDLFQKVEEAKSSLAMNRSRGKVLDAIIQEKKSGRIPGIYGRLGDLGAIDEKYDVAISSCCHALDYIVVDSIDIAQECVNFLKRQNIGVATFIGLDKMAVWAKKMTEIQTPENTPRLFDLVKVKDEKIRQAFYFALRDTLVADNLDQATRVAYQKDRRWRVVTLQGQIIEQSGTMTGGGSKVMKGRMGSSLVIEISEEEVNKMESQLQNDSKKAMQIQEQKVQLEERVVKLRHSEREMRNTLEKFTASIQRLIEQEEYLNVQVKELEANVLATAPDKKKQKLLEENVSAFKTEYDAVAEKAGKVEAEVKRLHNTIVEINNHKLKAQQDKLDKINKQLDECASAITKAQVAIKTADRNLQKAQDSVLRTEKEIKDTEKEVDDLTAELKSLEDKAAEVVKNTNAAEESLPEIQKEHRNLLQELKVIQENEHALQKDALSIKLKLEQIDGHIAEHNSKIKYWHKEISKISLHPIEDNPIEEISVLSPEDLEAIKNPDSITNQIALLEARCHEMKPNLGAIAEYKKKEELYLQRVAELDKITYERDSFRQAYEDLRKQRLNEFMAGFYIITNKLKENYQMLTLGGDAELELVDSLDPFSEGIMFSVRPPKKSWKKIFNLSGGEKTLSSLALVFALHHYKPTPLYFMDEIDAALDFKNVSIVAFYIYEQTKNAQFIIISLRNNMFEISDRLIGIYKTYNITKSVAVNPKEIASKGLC
# Sequence of UniProt P78371 (P78371 whole entry): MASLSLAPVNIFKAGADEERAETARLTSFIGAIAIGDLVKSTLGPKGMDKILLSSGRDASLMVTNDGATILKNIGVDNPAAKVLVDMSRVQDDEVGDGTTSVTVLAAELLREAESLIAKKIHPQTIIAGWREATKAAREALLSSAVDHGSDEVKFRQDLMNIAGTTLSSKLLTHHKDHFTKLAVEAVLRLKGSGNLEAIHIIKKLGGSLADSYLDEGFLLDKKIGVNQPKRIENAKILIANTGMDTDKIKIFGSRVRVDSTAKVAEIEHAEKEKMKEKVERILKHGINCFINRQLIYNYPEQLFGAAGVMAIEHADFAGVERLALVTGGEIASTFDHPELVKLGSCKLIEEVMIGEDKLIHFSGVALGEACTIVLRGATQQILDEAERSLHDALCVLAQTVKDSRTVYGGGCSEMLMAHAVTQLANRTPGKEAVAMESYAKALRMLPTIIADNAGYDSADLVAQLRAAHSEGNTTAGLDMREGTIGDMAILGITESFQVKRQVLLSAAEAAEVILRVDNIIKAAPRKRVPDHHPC
# Sequence of XRCC6 (P12956 whole entry): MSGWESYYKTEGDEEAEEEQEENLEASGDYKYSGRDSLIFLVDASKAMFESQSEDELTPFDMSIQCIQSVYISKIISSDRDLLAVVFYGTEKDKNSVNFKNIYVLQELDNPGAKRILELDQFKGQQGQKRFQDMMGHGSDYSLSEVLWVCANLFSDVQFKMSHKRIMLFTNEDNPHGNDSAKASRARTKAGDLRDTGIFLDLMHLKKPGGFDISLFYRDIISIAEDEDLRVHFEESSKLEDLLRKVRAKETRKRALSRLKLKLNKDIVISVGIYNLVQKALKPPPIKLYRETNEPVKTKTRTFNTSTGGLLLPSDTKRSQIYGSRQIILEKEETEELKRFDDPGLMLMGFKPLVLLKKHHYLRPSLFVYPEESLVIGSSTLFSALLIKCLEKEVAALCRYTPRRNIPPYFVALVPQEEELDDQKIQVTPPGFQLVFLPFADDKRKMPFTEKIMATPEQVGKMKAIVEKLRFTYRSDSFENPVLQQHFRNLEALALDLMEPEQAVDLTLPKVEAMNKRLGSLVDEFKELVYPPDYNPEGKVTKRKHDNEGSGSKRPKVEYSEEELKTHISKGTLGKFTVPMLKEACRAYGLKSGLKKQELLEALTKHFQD
# Sequence of UniProt P55769 (P55769 whole entry): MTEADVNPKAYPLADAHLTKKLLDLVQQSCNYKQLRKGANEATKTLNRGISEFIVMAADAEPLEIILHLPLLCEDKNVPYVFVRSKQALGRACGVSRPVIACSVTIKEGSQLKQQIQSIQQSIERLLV
# Sequence of UniProt O75533 (O75533 whole entry): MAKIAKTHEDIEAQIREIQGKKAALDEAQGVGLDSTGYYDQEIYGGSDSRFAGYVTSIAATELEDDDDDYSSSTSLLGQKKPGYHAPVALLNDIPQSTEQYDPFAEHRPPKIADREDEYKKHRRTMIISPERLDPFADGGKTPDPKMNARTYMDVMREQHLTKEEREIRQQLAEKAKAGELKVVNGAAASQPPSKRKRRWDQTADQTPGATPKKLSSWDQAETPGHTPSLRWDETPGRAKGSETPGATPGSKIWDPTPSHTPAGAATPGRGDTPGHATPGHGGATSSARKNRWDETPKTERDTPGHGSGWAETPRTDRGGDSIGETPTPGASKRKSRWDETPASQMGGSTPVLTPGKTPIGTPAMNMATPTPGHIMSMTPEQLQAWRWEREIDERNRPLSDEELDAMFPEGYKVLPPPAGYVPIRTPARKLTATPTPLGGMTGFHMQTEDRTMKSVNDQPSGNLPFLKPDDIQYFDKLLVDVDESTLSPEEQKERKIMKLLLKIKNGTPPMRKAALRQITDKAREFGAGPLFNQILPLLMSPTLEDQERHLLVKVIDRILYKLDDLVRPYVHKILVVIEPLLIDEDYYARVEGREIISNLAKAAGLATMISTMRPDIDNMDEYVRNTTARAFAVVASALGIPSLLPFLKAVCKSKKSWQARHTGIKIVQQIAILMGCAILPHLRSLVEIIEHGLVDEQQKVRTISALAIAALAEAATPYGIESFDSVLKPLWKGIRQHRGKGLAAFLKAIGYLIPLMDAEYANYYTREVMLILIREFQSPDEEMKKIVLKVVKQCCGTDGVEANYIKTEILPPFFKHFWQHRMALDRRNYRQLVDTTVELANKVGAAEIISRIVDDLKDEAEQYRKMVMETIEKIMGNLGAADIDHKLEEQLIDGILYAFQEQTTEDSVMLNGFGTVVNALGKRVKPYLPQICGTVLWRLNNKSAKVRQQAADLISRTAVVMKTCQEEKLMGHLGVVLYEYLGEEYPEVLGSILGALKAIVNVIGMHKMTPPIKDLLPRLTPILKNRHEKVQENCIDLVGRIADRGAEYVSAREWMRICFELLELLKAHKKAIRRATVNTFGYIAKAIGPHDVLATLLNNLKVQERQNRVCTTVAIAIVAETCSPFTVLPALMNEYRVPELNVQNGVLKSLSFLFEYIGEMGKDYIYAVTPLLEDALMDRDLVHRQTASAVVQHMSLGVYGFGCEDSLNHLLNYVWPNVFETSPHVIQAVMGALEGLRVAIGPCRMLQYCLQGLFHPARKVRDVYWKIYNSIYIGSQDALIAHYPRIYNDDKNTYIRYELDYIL
# Sequence of VIM (P08670 whole entry): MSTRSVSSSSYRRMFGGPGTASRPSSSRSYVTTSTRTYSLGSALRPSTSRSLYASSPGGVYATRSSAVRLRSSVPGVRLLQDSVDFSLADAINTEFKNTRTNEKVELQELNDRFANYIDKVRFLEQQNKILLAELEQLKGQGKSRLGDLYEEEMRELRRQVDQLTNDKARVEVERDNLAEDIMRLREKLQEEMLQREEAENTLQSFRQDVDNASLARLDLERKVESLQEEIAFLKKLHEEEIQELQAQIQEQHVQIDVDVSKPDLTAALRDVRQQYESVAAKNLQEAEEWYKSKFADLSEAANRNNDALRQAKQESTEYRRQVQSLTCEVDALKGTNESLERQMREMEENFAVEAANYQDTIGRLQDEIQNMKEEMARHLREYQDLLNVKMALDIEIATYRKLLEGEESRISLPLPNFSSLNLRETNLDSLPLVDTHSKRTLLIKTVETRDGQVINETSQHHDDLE
substance,measurement,setting,value
"CLEC4F, Q8N1N0",cross-linked residues,AIF1L,K474 - K129
"EPRS1, P07814",cross-linked residues,B4GALNT4,K300 - K232
"CCT4, P50991",cross-linked residues,CCT2,K21 - K522
"TCP1, P17987",cross-linked residues,CCT4,K126 - K55
"EPHX2, P34913",cross-linked residues,MEPE,K55 - K369
"HTATSF1, O43719",cross-linked residues,SF3B1,K297 - K333
"SMC2, O95347",cross-linked residues,SMC4,K580 - K731
"NOP56, O00567",cross-linked residues,SNU13,K396 - K86
"VIM, P08670",cross-linked residues,TPPP3,K223 - K48
"BCL9, O00512",cross-linked residues,TRIM28,K1244 - K289
"XRCC6, P12956",cross-linked residues,XRCC5,K317 - K282
